This is a sample that favours compounds with a hit; in the whole collection about 1.1% have one here.
Eya2 inh = qHTS Assay for Inhibitors of the Phosphatase Activity of Eya2; AID 488837, 2010; Protein phosphatase EYA2 (Homo sapiens), O00167; 0.006% of 330,000 active; recombinant Eya2, OMFP fluorescence dephosphorylation (OMFP is methylfluorescein phosphate); Potency, µM (top dose mostly 76.9 µM), for inactives: at the top dose activity, negative = inhibition, actives largely listed as inhibitors; further: on the % scale 0 is the no-effect control and ±100 the full control effect
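Eya2 (0.2 uM) preincubated 10 min at ambient with compound, then OMFP substrate added at 50 uM; 10 min reaction in 50 mM HEPES pH 7.5, 50 mM NaCl, 5 uM MgCl2, 0.05% BSA, 1 mM DTT. Fluorescence read at Ex 485/Em 525 nm.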
ALOX12 inh = Primary qHTS assay for inhibitors of human arachidonate 12S-lipoxygenase (ALOX12): Round 2; Polyunsaturated fatty acid lipoxygenase ALOX12 (Homo sapiens), P18054; purified 12hLO, xylenol orange hydroperoxide absorbance; Potency, µM (highest dose often 108 µM), for the others: top-dose activity change, negative = inhibition, usual class: inhibitors; 1.1% of 580,000 active; AID 1671190, 2021; further: on the % scale 0 is the no-effect control and ±100 the full control effect
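Hydroperoxide product was detected by ferrous iron/xylenol orange as the 573 to 405 nm absorbance ratio. Arachidonic acid at 40 uM (final) was turned over for 30 min at room temperature by 150 nM human 12hLO, pH 7.0 Hepes buffer, after 15 min compound preincubation.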
USP2a block = qHTS Assay for Inhibitors of Ubiquitin-specific Protease USP2a Using CHOP2 as the Reporter | Ubiquitin carboxyl-terminal hydrolase 2 (Homo sapiens), O75604 | Potency, µM (series often up to 38.3 µM), for the others: at the highest dose activity change, negative = inhibition, hits mostly inhibitors | 0.01% of 330,000 active | USP2 core, Ub-CHOP2 coupled fluorogenic reporter, 485/531;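 further: plate controls were DMSO wells for no effect and full inhibition by NEM control for full effect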
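Cell-free coupled assay: 10nM USP2 core preincubated 30min RT with compound in Tris-HCl pH 8.0/CaCl2/CHAPS buffer, then 25nM Ub-CHOP2 and 25nM reporter substrate; fluorescence (Ex 485/Em 531) read after 60min RT, normalized to NEM inhibition, concentration-response curves fitted.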
TSG101-PTAP inh = qHTS Assay for Iinhibitors of HIV-1 Budding by Blocking the Interaction of PTAP/TSG101; Tumor susceptibility gene 101 protein (Homo sapiens), Q99816; Fluorescence polarization, FITC-PTAP peptide / Tsg101 binding; Potency, µM (top dose mostly 115 µM), for the others: top-dose activity change, negative = inhibition, actives largely listed as inhibitors; 340,000 tested, under 10 active; AID 493005, 2010; active means well fitted inhibition curve with a large enough effect in the main read-out, with a control signal flat, not every such curve was filed as active; inconclusive means small, poorly fitted or top-dose-only effect, or effect the other way, or a change in a side signal; inactive means no such curve, though single readings can be large or run the other way; further: % of control where 0% means no effect
Target sequence (Q99816 whole entry, looked up): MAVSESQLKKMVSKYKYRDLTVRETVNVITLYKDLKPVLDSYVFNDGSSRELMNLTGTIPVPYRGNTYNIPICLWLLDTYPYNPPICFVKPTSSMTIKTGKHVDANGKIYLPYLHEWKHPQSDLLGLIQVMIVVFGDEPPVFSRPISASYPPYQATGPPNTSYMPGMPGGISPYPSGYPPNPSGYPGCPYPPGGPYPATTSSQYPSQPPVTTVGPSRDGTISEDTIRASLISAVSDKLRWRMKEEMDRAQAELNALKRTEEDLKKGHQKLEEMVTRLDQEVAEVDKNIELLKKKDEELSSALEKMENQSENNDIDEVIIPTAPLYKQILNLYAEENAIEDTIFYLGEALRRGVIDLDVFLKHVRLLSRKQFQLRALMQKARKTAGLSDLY
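FP read-out: FITC-PTAP peptide, 50 nM final, binding Tsg101 binding domain, 10 uM final; 20 min, r.t.; 10 mM HEPES pH 7.5, 0.15 M NaCl, 0.01% Tween 20, 3 mM EDTA, 0.1 mM TCEP.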
* hit, by the source's call; ? = inconclusive; . = no result shown; [ ] = another dose, or the depositor's remark. Unless noted, the call rests on the fitted dose curve; in most records, active means well fitted curve in the direction sought with a large enough effect; inconclusive means small, poorly fitted or top-dose-only effect, or another doubt; inactive means no such curve, though single readings can be large; an effect the other way counts as inactive or inconclusive. Potency means the concentration at half of the fitted maximal effect.

SMILES | Eya2 inh | ALOX12 inh | USP2a block | TSG101-PTAP inh
O=C(Nc1ccc(-c2ccc(Cl)cc2)cc1)c1ccncc1 | . | 7.08µM* | . | .
O=C(c1cc(-c2ccco2)on1)N1CCc2ccccc2C1 | -6.9% | 17.8µM* | ? | -1.8%
CCN1c2cc(C(=O)NCc3ccc(C(C)C)cc3)ccc2C(=O)N2CCCCCC21 (stereo unspecified) | . | -12.2% | . | .
CCOc1cccc(C2C(C(=O)c3ccc(C)o3)=C(O)C(=O)N2c2nccs2)c1 (stereo unspecified) | 23.1% | 0.631µM* | 14.8% | -25.3%
COc1cccc(C2CC(=O)N3CN(c4ccccc4F)CSC3=C2C#N)c1 (stereo unspecified) | -16.6% | 8.91µM* | 2.3% | 1.4%
Cc1ccc2nc(-c3sc4nc(C)ccc4c3N)[nH]c2c1 | -13.4% | 35.5µM* | -4.8% | -2.1%
S=C(NCCc1ccccc1)Nc1ccc(Cl)cc1 | 1.4% | ? | -0.6% | -2.6%
CCOc1cc2c(c3c1C(c1ccccc1)N(S(=O)(=O)c1ccc(C)cc1)C3)C(=O)C=CC2=O (stereo unspecified) | . | 1.12µM* | . | .
COCCN1C(=S)N[C@@H](c2cccc(F)c2)C(C(=O)OC)=C1C | -0.8% | . | 0.9% | .
Fc1ccc(-c2[nH]ncc2CNCc2cccc(Cn3cccn3)c2)cc1 | . | 17.8µM* | . | .
Cc1ccc(Nc2nc(NCC3CC3)nc3ccsc23)c(C)c1 | . | 39.8µM* | . | .
Oc1ccc2c(c1)Oc1ncn3nc(COc4ccccc4)nc3c1C2c1ccccc1 (stereo unspecified) | . | 42.6% | . | .
O=C1NC(=NC2CCCCC2)C2(CCCN([S+](=O)([O-])c3ccccc3)C2)N1c1cccnc1 (stereo unspecified) | . | 9.1%[6.33 µM] | . | .
CCOC(=O)C1=C(COC(=O)c2ccc3ccccc3c2O)NC(=O)NC1C (stereo unspecified) | -8.6% | 39.8µM* | -9.7% | -10.1%
O=c1ccc(-c2cc(-c3cccc4cn[nH]c34)cn3cncc23)c[nH]1 | . | 31.6µM* | . | .
O=C(NCC1CC1)c1ccc(-n2ccnc2)c2ccoc12 | . | 10µM* | . | .
CCCCNC(=S)NCc1ccc2c(c1)cc(C)n2C | -1.6% | 39.8µM* | -0.1% | -2.3%
S=c1[nH]c2cc(Br)cnc2[nH]1 | 2.2% | 39.8µM* | 4.6% | -4.2%
COc1ccc(-c2ccc(C(=O)NCC3CC3)c3occc23)c(C)c1 | . | -16.4% | . | .
Cc1cc(-c2nnn(CC(=O)NC(C)C)n2)ccc1F | . | -8.7% | . | .
COc1cccc(-c2noc(CC3CCN(C(=O)c4ccccc4)CC3)n2)c1 | . | 3.4% | . | .
Cc1ccccc1NC(=S)NCc1ccc2c(c1)cc(C)n2C | 5.4% | ? | 0.5% | -9.2%
COC(=O)C(N)Cc1ccc(O)cc1 (stereo unspecified) | 6.2% | 0.0% | 6.4% | -1.5%
Cc1ccc(Cl)cc1NCC(=O)N1CCN(S(C)(=O)=O)CC1 | . | 1.0% | . | .
N#Cc1c(-c2ccco2)cc(-c2ccc(F)cc2)nc1N | 9.0% | 5.62µM* | 0.8% | 2.6%
SMILES | Eya2 inh | ALOX12 inh | USP2a block | TSG101-PTAP inh
C/C(=N\NC(=S)NCCc1ccccc1)c1cccs1 | 1.0% | 44.7µM* | -2.1% | -18.5%
CC(=O)NC1(C)CCN(Cc2cccc(-c3ccccc3)c2)C1 (stereo unspecified) | . | -17.0%[176 µM] | . | .
O=C1C(=C(c2ccccc2)c2ccccc2)C(Cl)C(Cl)(Cl)c2ccccc21 (stereo unspecified) | . | 10µM* | . | .
Cc1cc(Cl)ccc1N=c1ssnc1Cl | 13.3% | ? | -6.8% | -4.0%
Cc1cccc(S(=O)C(c2ccccc2)c2ccccc2)c1 (stereo unspecified) | . | ? | . | -0.1%
c1cncc(CN2CCN(Cc3c[nH]c4ccccc34)CC2)c1 | . | 0.316µM* | . | .
COc1ccc(-c2cc(C(=O)N3CCOCC3)c3c(C)nn(-c4ccccc4)c3n2)cc1 | . | -3.1%[6.33 µM] | . | .
O=c1cc(-c2c(O)c3ccccc3n(Cc3ccccc3)c2=O)[nH][nH]1 | -4.1% | 25.1µM* | 1.3% | -1.6%
COc1cc(C2CC(=O)Nc3c2c(C)nn3-c2ccc3nncn3n2)cc(OC)c1OC (stereo unspecified) | . | 13.1% | . | .
COc1ccc(CC(=O)N2N=C(c3cccc(Br)c3)CC2(O)C(F)(F)F)cc1 (stereo unspecified) | . | 14.1µM* | . | .
CC1Cc2[nH]c(=S)[nH]c(=O)c2C(c2ccc(C(C)C)cc2)O1 (stereo unspecified) | . | -32.7% | . | .
Nc1ccccc1O | 7.6% | . | 0.7% | -0.2%
COc1cc2nc(-c3cc(F)ccc3O)nc(N[C@@H]3CNC[C@@H]3C(C)(C)O)c2cc1OC | . | 2.43µM* | . | .
CCCCN1C(=O)C(O)=C(C(C)=O)C1c1ccc(OC)cc1OC (stereo unspecified) | 18.7% | 8.91µM* | 0.5% | -1.7%
Cc1ccc(/C=N/n2c(-c3ccc(Cl)cc3)n[nH]c2=S)s1 | -1.0% | -21.9% | 0.0% | -2.8%
CC(=O)NC(c1ccc(C)cc1)c1cc([N+](=O)[O-])c2cccnc2c1O (stereo unspecified) | -4.8% | 44.7µM* | 2.7% | 1.7%
Cc1cc2nc3n(c(=O)c2n1CC(=O)NC(C)c1ccccc1)CCCCC3 (stereo unspecified) | . | 6.5% | . | .
CCCCCCCCS(=O)CCCCC(=O)O (stereo unspecified) | . | 22.5% | . | .
Cc1ccccc1C(=O)N1CC2(Cc3ccccc3N([S+](C)(=O)[O-])C2)C1 | . | 44.7µM* | . | .
O=C(NCCc1nnc2n1CCCCC2)Nc1ccccc1F | . | -22.9% | . | .
O=C(c1ccccc1)N1CCCC(n2cc(-c3nc(-c4ccccc4)no3)nn2)C1 (stereo unspecified) | . | 2.6% | . | .
COc1ccc(/C(C)=N/NC(=S)NCCc2ccccc2)cc1 | 4.9% | 0.0% | -15.0% | -4.4%
CCOC(=O)c1c(NC(=O)C[n+]2ccc(Cc3ccccc3)cc2)sc(C)c1C | -6.1% | 44.7µM* | -0.2% | -1.3%
Nc1nc(=S)c2ncn(C3CCCCC3)c2[nH]1 | . | 50.1µM* | . | -0.5%
CCCCC(C(=O)O)C(C)CC(=O)Nc1ccn(-c2ccccc2)n1 (stereo unspecified) | -11.6% | 155.2% | -5.5% | -1.5%
CCc1ccc2oc(-c3cccc(NC(=O)c4cc(OC)c(OC)c(OC)c4)c3)nc2c1 | . | -40.6% | . | .

Screens: PubChem, National Center for Advancing Translational Sciences (NCATS)
